Laboratory results taken from the supplement of paper PMC13094657.
± gives the standard deviation of the averaged measurements.

What was measured:
[1] = test system: MDA-MB-231; assay: cell viability relative to vehicle unstimulated control (fraction); higher = more viable cells; conditions: pre-treatment time: 18 h then 24 h IFNg/TNF
[2] = test system: MDA-MB-231; assay: kynurenine production, fold change vs DMSO IFNg/TNF control; higher = more kynurenine produced (less inhibition); conditions: pre-treatment time: 18 h then 24 h IFNg/TNF
In short: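 Fold change over cytokine-stimulated vehicle wells on the same plate is the measure used for kynurenine production, averaged across duplicate plates in the first screening round. MDA-MB-231 cells, seeded 24 h beforehand at 7 × 10^4/well in 96-well plates, were pre-treated 18 h with each natural product in 0.1% DMSO and stimulated 24 h at 37°C with IFNγ (1 U/ml) and TNF (6.25 ng/ml). Supernatants were read at 492 nm following trichloroacetic acid and p-dimethylaminobenzaldehyde treatment, against 0–100 μM standards.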
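For cell viability relative to vehicle unstimulated control in this document: viability of the cells left after supernatant collection, read with Deep Blue dye added for 4 h, as absorbance at 570 nm minus 600 nm.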

| SMILES | cell viability [1] | kynurenine production [2] |
| --- | --- | --- |
| COc1cc2c(cc1O)C(Cc1ccc(O)cc1)NCC2 (stereo unspecified) [Coclaurine] (compound dose: 10 uM) | 0.988 ± 0.044 | 1.04 ± 0.062 |
| O=C(O)C1=CO[C@@H](O[C@@H]2O[C@H](CO)[C@@H](O)[C@H](O)[C@H]2O)[C@@H]2C(CO)=C[C@H](O)[C@H]12 [Deacetylasperulosidic acid] (compound dose: 10 uM) | 1.01 ± 0.024 | 1.07 ± 0.041 |
| C=C1C[C@@]2(O)O[C@@]3(C[C@H]2C(C)C)[C@@H](C)CC[C@@H]13 [Curcumol] (compound dose: 10 uM) | 0.997 ± 0.034 | 0.833 ± 0.1 |
| C[C@@H]1C[C@@H]2O[C@@]3(O[C@@H]2C(C)(C)O)[C@H](O)[C@@]2(C)[C@@H]4CC[C@H]5C(C)(C)[C@@H](O)CC[C@@]56C[C@@]46CC[C@]2(C)[C@@H]13 [Cimigenol] (compound dose: 10 uM) | 1.03 ± 0.066 | 0.778 ± 0.31 |
| CC=C1[C@H](O[C@@H]2O[C@H](CO)[C@@H](O)[C@H](O)[C@H]2O)OC=C(C(=O)OC)[C@H]1CC(=O)OC[C@H]1O[C@@H](OCCc2ccc(O)cc2)[C@H](O)[C@@H](O)[C@@H]1O (stereo in doubt) [Specnuezhenide] (compound dose: 10 uM) | 1 ± 0.026 | 0.905 ± 0.21 |
| Cc1ccc(C(C)C)cc2c(C)ccc1-2 [Guaiazulene] (compound dose: 10 uM) | 1.1 ± 0.013 | 0.915 ± 0.21 |
| CC(=O)OCC1=C[C@H]2[C@@H]3C(C)(C)[C@]3(OC(C)=O)[C@H](OC(C)=O)[C@@H](C)[C@]2(O)[C@@H]2C=C(C)C(=O)[C@@]2(O)C1 [Phorbol 12,13,20-triacetate] (compound dose: 10 uM) | 0.868 ± 0.26 | 0.8 ± 0.1 |
| C=C(C)[C@@H]1CC[C@]2(CO)CC[C@]3(C)[C@H](CC[C@@H]4[C@@]5(C)CC[C@H](O)C(C)(C)[C@@H]5CC[C@]43C)[C@@H]12 [Betulin] (compound dose: 2 uM) | 0.842 ± 0.04 | 0.826 ± 0.13 |
| O=c1ccn2c(n1)O[C@H]1[C@H](O)[C@@H](CO)O[C@H]12 [2,2'-Anhydrouridine] (compound dose: 10 uM) | 0.906 ± 0.036 | 0.923 ± 0.092 |
| C/C=C(/C)C(=O)O[C@H]1[C@H](O)[C@]2(COC(C)=O)[C@H](O)C[C@]3(C)C(=CC[C@@H]4[C@@]5(C)CC[C@H](O[C@@H]6O[C@H](C(=O)O)[C@@H](O[C@@H]7O[C@H](CO)[C@@H](O)[C@H](O)[C@H]7O)[C@H](O)[C@H]6O[C@@H]6O[C@H](CO)[C@@H](O)[C@H](O)[C@H]6O)[C@](C)(CO)[C@@H]5CC[C@]43C)[C@@H]2CC1(C)C [Isoescin IB] (compound dose: 10 uM) | 1.08 ± 0.074 | 0.802 ± 0.12 |
| CC1(C)CC[C@]2(C(=O)O)CC[C@]3(C)C(=CC[C@@H]4[C@@]5(C)CC[C@H](O[C@@H]6O[C@H](C(=O)O)[C@@H](O)[C@H](O[C@@H]7OC[C@@H](O)[C@H](O)[C@H]7O)[C@H]6O)C(C)(C)[C@@H]5CC[C@]43C)[C@@H]2C1 [Momordin Ic] (compound dose: 10 uM) | 1.07 ± 0.023 | 0.967 ± 0.2 |
| C[C@@]12C[C@@]3(O)O[C@@H](O1)[C@]1(COC(=O)c4ccc(O)cc4)[C@@H]3C[C@]12O[C@@H]1O[C@H](CO)[C@@H](O)[C@H](O)[C@H]1O [Oxypaeoniflorin] (compound dose: 10 uM) | 1.05 ± 0.069 | 0.916 ± 0.082 |
| CC1=CCC2C[C@H]1C2(C)C [(1R)-α-Pinene] (compound dose: 10 uM) | 0.932 ± 0.081 | 0.79 ± 0.12 |
| C=C1C[C@@]23CC[C@H]4[C@@](C)(CCC[C@@]4(C)C(=O)O)[C@@H]2CC[C@]1(O)C3 [Steviol] (compound dose: 10 uM) | 1.1 ± 0.014 | 0.964 ± 0.38 |
| CC(C)=CCC[C@@H](C(=O)O)[C@H]1CC[C@@]2(C)C3=CC[C@H]4C(C)(C)[C@@H](O)CC[C@]4(C)C3=CC[C@]12C [3-Dehydrotrametenolic acid] (compound dose: 10 uM) | 1.01 ± 0.045 | 0.83 ± 0.085 |
| CC1=CCC(C(C)C)=CC1 [γ-Terpinene] (compound dose: 10 uM) | 1.07 ± 0.036 | 0.75 ± 0.53 |
| Cc1coc2c1C(=O)C(=O)c1c-2ccc2c(C)cccc12 [Tanshinone I] (compound dose: 2 uM) | 0.921 ± 0.029 | 0.643 ± 0.14 |

| SMILES | cell viability [1] | kynurenine production [2] |
| --- | --- | --- |
| CC(C)=CCC[C@](C)(O[C@@H]1O[C@H](CO)[C@@H](O)[C@H](O)[C@H]1O)[C@H]1CC[C@]2(C)[C@@H]1[C@H](O)C[C@@H]1[C@@]3(C)CC[C@H](O)C(C)(C)[C@@H]3[C@@H](O[C@@H]3O[C@H](CO)[C@@H](O)[C@H](O)[C@H]3O[C@@H]3OC[C@@H](O)[C@H](O)[C@H]3O)C[C@]12C [Notoginsenoside R1] (compound dose: 10 uM) | 0.909 ± 0.066 | 1 ± 0.038 |
| C[C@H]1O[C@@H](O[C@H]2[C@@H](O)C[C@H](O[C@H]3[C@@H](O)C[C@H](O[C@H]4CC[C@@]5(C)[C@H](CC[C@@H]6[C@@H]5C[C@@H](O)[C@]5(C)[C@@H](C7=CC(=O)OC7)CC[C@]65O)C4)O[C@@H]3C)O[C@@H]2C)C[C@H](O)[C@@H]1O [Digoxin] (compound dose: 10 uM) | 0.543 ± 0.066 | 0.103 ± 0.071 |
| C=C1C=CC(C(C)C)CC1 (stereo not drawn) [β-Phellandrene] (compound dose: 10 uM) | 0.99 ± 0.038 | 0.832 ± 0.18 |
| C[C@@H]1O[C@@H](O[C@H]2[C@H](OC(=O)[C@]34CCC(C)(C)C[C@H]3C3=CC[C@@H]5[C@@]6(C)C[C@H](O)[C@H](O[C@@H]7O[C@H](CO)[C@@H](O)[C@H](O)[C@H]7O)C(CO)(CO)[C@@H]6CC[C@@]5(C)[C@]3(C)C[C@H]4O)OC[C@H](O)[C@@H]2O)[C@H](O)[C@H](O)[C@H]1O[C@@H]1OC[C@@H](O)[C@H](O)[C@H]1O [Deapioplatycodin D] (compound dose: 10 uM) | 0.93 ± 0.031 | 0.643 ± 0.13 |
| C=C1CC[C@H]2[C@@H](/C=C(\C)C(=O)[C@@]3(OC(C)=O)C[C@H](C)[C@H](OC(=O)c4cccnc4)[C@@H]3[C@H]1OC(C)=O)C2(C)C [Euphorbia factor L8] (compound dose: 10 uM) | 1.1 ± 0.075 | 0.89 ± 0.083 |
| C=C1C(=O)[C@@]23[C@@H]4OC5O[C@@]2(O)[C@@H](O)[C@@H]2C(C)(C)CC[C@@H](O)[C@]52[C@@H]3CC[C@@H]14 [Ponicidin] (compound dose: 10 uM) | 0.9 ± 0.21 | 0.404 ± 0.15 |
| CC1(C)CC[C@]2(C(=O)O)CC[C@]3(C)C(=CC[C@@H]4[C@@]5(C)CCC(=O)C(C)(C)[C@@H]5CC[C@]43C)[C@@H]2C1 [Oleanonic acid] (compound dose: 10 uM) | 0.957 ± 0.031 | 1.136 ± 0.0017 |
| C[C@H]1[C@H](C)CC[C@]2(C(=O)O)CC[C@]3(C)C(=CC[C@@H]4[C@@]5(C)C[C@@H](O)[C@H](O)C(C)(C)[C@@H]5CC[C@]43C)[C@H]12 [Corosolic acid] (compound dose: 10 uM) | 1.07 ± 0.16 | 1.19 ± 0.13 |
| C=C1C(OC(C)=O)C(OC(C)=O)C(OC(=O)c2cccnc2)C(C)(C)C=CC(C)C(OC(C)=O)C2(O)CC(C)(OC(C)=O)C(OC(=O)c3ccccc3)C2C1OC(C)=O (stereo unspecified) [Pepluanin A] (compound dose: 10 uM) | 1.11 ± 0.017 | 0.806 ± 0.06 |
| CC(C)=CCC[C@@H](C)CC=O [(R)-(+)-Citronellal] (compound dose: 10 uM) | 1.07 ± 0.035 | 1.44 ± 0.056 |
| C[C@H](CC[C@@H](OC[C@@H]1O[C@H](OC[C@H]2O[C@@H](O)[C@H](O)[C@@H](O)[C@@H]2O)[C@@H](O)[C@H](O)[C@H]1O)C(C)(C)O)[C@H]1CC[C@@]2(C)[C@@H]3CC=C4[C@@H](CC[C@H](O)C4(C)C)[C@]3(C)[C@H](O)C[C@]12C [Mogroside IIA1] (compound dose: 10 uM) | 1.22 ± 0.15 | 1.07 ± 0.13 |
| COC(=O)[C@]12OC[C@]34[C@H]([C@@H](O)[C@@H]1O)[C@@]1(C)CC(=O)C(O)=C(C)[C@@H]1C[C@H]3OC(=O)[C@H](OC(=O)C=C(C)C)[C@@H]24 [Brusatol] (compound dose: 10 uM) | 0.432 ± 0.034 | 0.1176 ± 0.00049 |
| C[C@@H]1O[C@@H](O[C@H]2[C@H](OC(=O)[C@]34CCC(C)(C)C[C@H]3C3=CC[C@@H]5[C@@]6(C)C[C@H](O)[C@H](O[C@@H]7O[C@H](CO)[C@@H](O)[C@H](O)[C@H]7O)[C@@](C)(CO)[C@@H]6CC[C@@]5(C)[C@]3(C)C[C@H]4O)OC[C@H](O)[C@@H]2O)[C@H](O)[C@H](O)[C@H]1O[C@@H]1OC[C@@H](O)[C@H](O[C@@H]2OC[C@](O)(CO)[C@H]2O)[C@H]1O [Polygalacin D] (compound dose: 10 uM) | 0.821 ± 0.05 | 0.382 ± 0.056 |
| CC(C)=CCC[C@](C)(O)[C@H]1CC[C@]2(C)[C@@H]1[C@H](O)C[C@@H]1[C@@]3(C)CC[C@H](O[C@@H]4O[C@H](CO)[C@@H](O)[C@H](O)[C@H]4O[C@@H]4O[C@H](CO)[C@@H](O)[C@H](O)[C@H]4O)C(C)(C)[C@@H]3CC[C@]12C [20(S)-Ginsenoside Rg3] (compound dose: 10 uM) | 1 ± 0.046 | 0.969 ± 0.28 |
| C=C1C(=O)O[C@@H]2/C=C(\C)[C@@H](OC(C)=O)C/C=C(\COC(C)=O)C[C@@H](OC(=O)/C(C)=C/CO)[C@@H]12 [Eupalinolide B] (compound dose: 10 uM) | 0.899 ± 0.057 | 0.26 ± 0.0058 |
| CC(=O)O[C@@H]1CC[C@@]2(C)[C@@H](CC[C@]3(C)[C@@H]2C(=O)C=C2[C@@H]4[C@@H](C)[C@H](C)CC[C@]4(C)CC[C@]23C)[C@@]1(C)C(=O)O (compound dose: 10 uM) | 1.03 ± 0.031 | 1.06 ± 0.062 |
